PNC assembly inh – High Content Assay for Compounds that inhibit the Assembly of the Perinucleolar Compartment. PC3M PTB-GFP, PNC prevalence imaging, 16 h; stronger effect = lower value. activity change (PNC), negative = inhibition, % at 10 µM. hit rate 3.1% among 140,000. AID 2417, 2010;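 active = readout at or below -70, meaning at least 70% loss of cells showing the perinucleolar compartment, a nuclear body marking cancer cells; inconclusive = readout between -30 and a set limit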
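Read-out is percentage of cells bearing a perinucleolar compartment, from automated 20x imaging of fixed, Hoechst-stained PC3M PTB-GFP cells. Cells were seeded 4 h, then exposed 16 h to compound (23 nl of library stock) in duplicate plates.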
12-hLO inh – qHTS Assay for Inhibitors of 12-hLO (12-human lipoxygenase); Polyunsaturated fatty acid lipoxygenase ALOX12 (Homo sapiens), P18054; purified 12-hLO, xylenol orange hydroperoxide absorbance; Potency, µM (doses to about 57.1 µM), hits mostly inhibitors; hit rate 0.12% among 150,000; also: nearly all actives have a fitted effect of over 55% in size
Target sequence (P18054 whole entry, looked up): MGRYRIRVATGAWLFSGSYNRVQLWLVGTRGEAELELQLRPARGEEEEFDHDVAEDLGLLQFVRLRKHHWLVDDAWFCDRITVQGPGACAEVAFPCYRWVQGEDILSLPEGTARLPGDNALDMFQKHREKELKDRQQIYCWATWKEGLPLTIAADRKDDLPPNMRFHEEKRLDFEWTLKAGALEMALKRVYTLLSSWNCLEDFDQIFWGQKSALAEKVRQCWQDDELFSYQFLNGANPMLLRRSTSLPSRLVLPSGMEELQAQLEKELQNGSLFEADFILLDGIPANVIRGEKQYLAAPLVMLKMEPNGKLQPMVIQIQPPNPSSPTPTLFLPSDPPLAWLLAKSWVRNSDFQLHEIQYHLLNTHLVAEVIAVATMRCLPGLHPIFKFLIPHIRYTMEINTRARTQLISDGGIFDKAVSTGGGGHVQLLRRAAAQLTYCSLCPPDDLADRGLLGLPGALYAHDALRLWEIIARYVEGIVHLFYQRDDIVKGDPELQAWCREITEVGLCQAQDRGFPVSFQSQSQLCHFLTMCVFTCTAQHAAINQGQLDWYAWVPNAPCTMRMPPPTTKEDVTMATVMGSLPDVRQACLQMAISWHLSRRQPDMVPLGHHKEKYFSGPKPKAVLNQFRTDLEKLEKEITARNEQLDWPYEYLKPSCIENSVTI
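Lipoxygenase turnover measured by absorbance at 573 and 405 nm after Fe-XO development. Human 12hLO 150 nM, arachidonate 40 uM, pH 7.0 Hepes buffer with detergent; 15 min compound preincubation, 30 min reaction.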
ALOX15B inhib – qHTS Assay for Inhibitors of 15-hLO-2 (15-human lipoxygenase 2); Potency, µM (top dose mostly 57.1 µM), hits mostly inhibitors; purified 15hLO-2, xylenol orange hydroperoxide absorbance; hit rate 0.56% among 110,000; also: nearly all actives have a fitted effect of over 60% in size
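Enzyme 50 nM, AA 45 uM, 25 mM Hepes pH 7.5 + 0.01% Triton X-100; cpd preinc 15 min RT, rxn 90 min RT; stop/detect with 200 uM XO + 300 uM Fe(II) in 50 mM H2SO4, 30 min; A573/A405.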
Of the large screens only hits and unclear results are named; the others gave an inactive call. Rows were chosen to be rich in hits. Some 3.1% of all compounds tested hit in one or more screens of this group. Unless noted, calls follow the shape of the dose curve; as a rule, active = well fitted curve in the direction sought with a large enough effect; inconclusive = small, poorly fitted or top-dose-only effect, or another doubt; inactive = no such curve, though single readings can be large; an effect the other way counts as inactive or inconclusive.

Cc1cccc(N(CC(N)=O)C2SC(=O)NC2=O)c1 (centres undefined)	PNC assembly inh -100 (no result: ALOX15B inhib)
COc1ccccc1N1CCN(C(=O)/C=C/c2cccs2)CC1	none (no result: ALOX15B inhib)
CSc1nnc2c3ccccc3n(CCc3ccccc3)c2n1	PNC assembly inh -118.5
O=C(CSc1nc2ccccc2c(=O)n1NC(=O)Cc1ccccc1)NCCc1ccccc1	none
O=c1n(-c2ccccc2)c(=O)n2n1CCC2	none
C=CC1=C2C=C(C3CC3)N(Cc3ccco3)C=C2C(=O)C(C)(OC(=O)c2ccco2)C1=O (centres undefined)	none (no result: PNC assembly inh, ALOX15B inhib)
O=C(Nc1cnn(Cc2ccc(F)cc2)c1)c1cc(-c2cccs2)on1	PNC assembly inh inconclusive
CN(C)c1ccccc1CN1CCCN(Cc2ccccc2N(C)C)C1c1ccncc1	none (no result: PNC assembly inh)
OC[C@@H]1O[C@@H](n2cnc3c(NC4CCCC4)ncnc32)[C@@H](O)[C@H]1O	none (no result: PNC assembly inh)
O=C1c2ccccc2C(=O)C1(O)O	12-hLO inh inconclusive, ALOX15B inhib 25µM (no result: PNC assembly inh)
O=C1c2cccc3c([N+](=O)[O-])ccc(c23)C(=O)N1c1ccccn1	PNC assembly inh -105, ALOX15B inhib inconclusive
COc1ccccc1CNc1nc(-c2ccccc2OC)nc2ccccc12	none (no result: PNC assembly inh, 12-hLO inh)
CCOC(=O)c1c(-c2ccccc2)csc1NC(=O)C1CCCO1 (centres undefined)	PNC assembly inh inconclusive
O=C(N/N=C/c1c(O)ccc2ccccc12)c1cccc(C(F)(F)F)c1	PNC assembly inh -93, 12-hLO inh inconclusive (no result: ALOX15B inhib)
O=C(CC1NCCNC1=O)Nc1ccc(Cl)c(Cl)c1 (centres undefined)	none (no result: ALOX15B inhib)
CCc1ccc(N2CC(C(=O)OCC(=O)NC3CCS(=O)(=O)C3)CC2=O)cc1 (centres undefined)	PNC assembly inh -100 (no result: ALOX15B inhib)
COc1c(O)ccc2c1CN1CCc3cc4c(cc3[C@@H]1C2)OCO4	none (no result: PNC assembly inh)
Cc1ccc(C(=O)CC(=O)COc2ccc(Cl)cc2)cc1	none (no result: ALOX15B inhib)
O=C(N/N=C\c1cccc(Cl)c1)c1n[nH]c2c1CCCC2	none (no result: ALOX15B inhib)
CC(c1ccco1)N(C(=O)c1ccccc1NS(=O)(=O)c1cccc([N+](=O)[O-])c1)c1ccccn1 (centres undefined)	PNC assembly inh -102 (no result: ALOX15B inhib)
CCOCCCN(C(=O)Nc1ccc(CC)cc1)C1CCN(C(C)=O)CC1	PNC assembly inh inconclusive
CCOC(=O)c1[nH]c(C)c(C(=O)c2cc(F)ccc2F)c1C	PNC assembly inh -95.0
O=S(=O)(O)c1ccccc1	none (no result: PNC assembly inh)
COc1ccc(CCNC(=O)Cn2cnc3c(nnn3Cc3ccc(C)cc3)c2=O)cc1OC	none (no result: ALOX15B inhib)
NC(N)=NCCCCN=C(N)N	none (no result: PNC assembly inh)
CCNC(=S)NS(=O)(=O)c1ccc(CC)cc1	none
CN(C)CCOC(=O)[C@@H](c1ccccc1)C1(O)CCCC1	none (no result: PNC assembly inh)
CCCCCCCCCCOC(=O)c1csc2nnsc12	PNC assembly inh -100 (no result: ALOX15B inhib)
COc1ccc(C(=O)C(OC(=O)c2ccccc2)c2ccccc2)cc1 (centres undefined)	none
CCOc1ccc(N2C(=O)CC(SC(=NC)Nc3ccc(F)cc3)C2=O)cc1 (centres undefined)	PNC assembly inh -100.0 (no result: ALOX15B inhib)
Cc1cc(OCc2ccc(C(=O)n3cccn3)o2)ccc1Cl	PNC assembly inh -119 (no result: ALOX15B inhib)
COc1ccc(C(=O)N2CCC3(CC2)CCN(c2ncccn2)CC3)cc1	none (no result: PNC assembly inh)
COC(=O)CN(n1cnnc1)S(=O)(=O)c1ccccc1Cl	PNC assembly inh inconclusive
COc1ccc(Oc2ncc3nc(CCc4ccccc4)c(=O)n(C)c3n2)cc1	none (no result: PNC assembly inh)
COc1ccc(CN=C2NC(=O)CC(C(=O)Nc3cc(C)cc(C)c3)S2)cc1 (centres undefined)	PNC assembly inh -83.9 (no result: ALOX15B inhib)
Cc1nnc(N(C)C(=O)Cc2ccc3c(c2)OCO3)s1	PNC assembly inh -100 (no result: ALOX15B inhib)
CC(=O)Nc1ccc(S(=O)(=O)N2CCc3nc(COc4ccccc4)c4c(c3C2)CO[C@@H](C)C4)cc1	none (no result: PNC assembly inh, ALOX15B inhib)
CC(C)(C)c1cc(C(=O)Nc2ccccc2)ccn1	PNC assembly inh -121.7 (no result: ALOX15B inhib)
Nc1ccc(-c2ccc(N)c(O)c2)cc1O	none (no result: PNC assembly inh)
COc1ccccc1N1CCN(C(=O)/C=C/c2ccccc2)CC1	PNC assembly inh -100.0 (no result: ALOX15B inhib)
Cc1cc(C)c(S(=O)(=O)N(C)CC(N)=O)c(C)c1	PNC assembly inh -84.9
CC(C)c1ccccc1S(=O)c1ccccc1C(C)(C)O (centres undefined)	none (no result: PNC assembly inh)
CCOc1ccc(-c2[nH]ncc2-c2csc(C)n2)c(O)c1	none (no result: ALOX15B inhib)
O=c1[nH]c(=O)c2nc(Br)n(C3OC(CO)C(O)C3O)c2[nH]1 (centres undefined)	none (no result: PNC assembly inh)
Cc1c(C(=O)O)oc2ccc(S(=O)(=O)NC3CCCCCCC3)cc12	PNC assembly inh -113.4 (no result: ALOX15B inhib)
